Source: PubChem BioAssay AID1159580 (chemical genetic matrix, 2015)
The campaign covered roughly 5,500 compounds. About 2,000 (36%) were called active. Another 18% or so got no clear call; they are omitted. Some of the results follow. Values without a mark were called inactive. Rule as the data show it: active = normalized growth mostly below about 0.91 (no sharp cut-off); inconclusive = no clear call, values can overlap the other calls; inactive = mostly above about 0.92.

Assay: chemical genetic growth profiling, strain panel (AID 1159580);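 also: tested at 20 µM; growth read once vehicle control cultures reached saturation at 30 °C; 1 = growth at the plate median or of vehicle wells; lower values mean less growth of the strain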
Settings: S. cerevisiae deletion strains, growth OD

**Q.** With `N#C/C(=N/Nc1ccc(Cl)cc1)C(=O)C1CC1` as the molecule, how does the normalized growth (locus YAR019C, strain CDC15, active compounds read low) read?
**A.** 0.863 (active)

**Q.** What about the normalized growth (locus YBL105C, strain PKC1, active compounds read low) of the same molecule?
**A.** 0.86 (active)

**Q.** What about the normalized growth (locus YBR135W, strain CKS1, active compounds read low) of the same molecule?
**A.** 0.854 (active)

**Q.** What about the normalized growth (locus YBR136W, strain MEC1, active compounds read low) of the same molecule?
**A.** 0.86 (active)

**Q.** What about the normalized growth (locus YBR160W, strain CDC28, active compounds read low) of the same molecule?
**A.** 0.863 (active)

**Q.** And the normalized growth (locus YDL017W, strain CDC7, active compounds read low)?
**A.** 0.865 (active)

**Q.** And the normalized growth (locus YDL028C, strain MPS1, active compounds read low)?
**A.** 0.859 (active)

**Q.** And the normalized growth (locus YDL101C, strain DUN1, active compounds read low)?
**A.** 0.903 (active)

**Q.** What about the normalized growth (locus YDL108W, strain KIN28, active compounds read low) of the same molecule?
**A.** 0.86 (active)

**Q.** What about the normalized growth (locus YDL132W, strain cdc53, active compounds read low) of the same molecule?
**A.** 0.847 (active)

**Q.** And the normalized growth (locus YDL214C, strain PRR2, active compounds read low)?
**A.** 0.807

**Q.** What about the normalized growth (locus YDR052C, strain DBF4, active compounds read low) of the same molecule?
**A.** 0.862 (active)

**Q.** What about the normalized growth (locus YDR054C, strain cdc34, active compounds read low) of the same molecule?
**A.** 0.848 (active)

**Q.** And the normalized growth (locus YDR226W, strain ADK1, active compounds read low)?
**A.** 0.855 (active)

**Q.** What about the normalized growth (locus YDR477W, strain SNF1, active compounds read low) of the same molecule?
**A.** 0.674 (active)

**Q.** What about the normalized growth (locus YER123W, strain YCK3, active compounds read low) of the same molecule?
**A.** 0.492 (active)

**Q.** What about the normalized growth (locus YER133W, strain GLC7, active compounds read low) of the same molecule?
**A.** 0.626 (active)

**Q.** What about the normalized growth (locus YFL009W, strain cdc4, active compounds read low) of the same molecule?
**A.** 0.844 (active)

**Q.** What about the normalized growth (locus YFL029C, strain CAK1, active compounds read low) of the same molecule?
**A.** 0.853 (active)

**Q.** And the normalized growth (locus YFR003C, strain YPI1, active compounds read low)?
**A.** 0.857 (active)

**Q.** And the normalized growth (locus YFR019W, strain FAB1, active compounds read low)?
**A.** 0.916

**Q.** What about the normalized growth (locus YFR028C, strain CDC14, active compounds read low) of the same molecule?
**A.** 0.854 (active)

**Q.** What about the normalized growth (locus YGR040W, strain KSS1, active compounds read low) of the same molecule?
**A.** 0.665 (active)

**Q.** And the normalized growth (locus YGR052W, strain FMP48, active compounds read low)?
**A.** 0.666

**Q.** And the normalized growth (locus YGR092W, strain DBF2, active compounds read low)?
**A.** 0.332 (active)

**Q.** What about the normalized growth (locus YHR030C, strain SLT2, active compounds read low) of the same molecule?
**A.** 0.416 (active)

**Q.** And the normalized growth (locus YHR079C, strain IRE1, active compounds read low)?
**A.** 0.604

**Q.** And the normalized growth (locus YHR082C, strain KSP1, active compounds read low)?
**A.** 0.691

**Q.** And the normalized growth (locus YHR205W, strain SCH9, active compounds read low)?
**A.** 0.711

**Q.** What about the normalized growth (locus YIL147C, strain SLN1, active compounds read low) of the same molecule?
**A.** 0.865 (active)

**Q.** And the normalized growth (locus YJL095W, strain BCK1, active compounds read low)?
**A.** 0.416 (active)

**Q.** What about the normalized growth (locus YJL128C, strain PBS2, active compounds read low) of the same molecule?
**A.** 0.862

**Q.** What about the normalized growth (locus YJL157C, strain FAR1, active compounds read low) of the same molecule?
**A.** 0.757

**Q.** What about the normalized growth (locus YJR016C, strain ILV3, active compounds read low) of the same molecule?
**A.** 0.854 (active)

**Q.** And the normalized growth (locus YJR066W, strain TOR1 (second series), active compounds read low)?
**A.** 0.737

**Q.** And the normalized growth (locus YJR066W, strain TOR1, active compounds read low)?
**A.** 0.643

**Q.** And the normalized growth (locus YKL048C, strain ELM1, active compounds read low)?
**A.** 0.793 (active)

**Q.** And the normalized growth (locus YKL067W, strain YNK1, active compounds read low)?
**A.** 0.763

**Q.** What about the normalized growth (locus YKL101W, strain HSL1, active compounds read low) of the same molecule?
**A.** 0.802

**Q.** What about the normalized growth (locus YKL193C, strain SDS22, active compounds read low) of the same molecule?
**A.** 0.851 (active)

**Q.** And the normalized growth (locus YKL203C, strain TOR2, active compounds read low)?
**A.** 0.706 (active)

**Q.** What about the normalized growth (locus YLR113W, strain HOG1, active compounds read low) of the same molecule?
**A.** 0.567 (active)

**Q.** And the normalized growth (locus YLR133W, strain CKI1, active compounds read low)?
**A.** 0.811

**Q.** What about the normalized growth (locus YLR403W, strain SFP1, active compounds read low) of the same molecule?
**A.** 0.646 (active)

**Q.** What about the normalized growth (locus YML070W, strain DAK1, active compounds read low) of the same molecule?
**A.** 0.735

**Q.** What about the normalized growth (locus YMR001C, strain CDC5, active compounds read low) of the same molecule?
**A.** 0.855 (active)

**Q.** And the normalized growth (locus YMR205C, strain PFK2 (second series), active compounds read low)?
**A.** 0.774

**Q.** And the normalized growth (locus YMR277W, strain FCP1, active compounds read low)?
**A.** 0.847 (active)

**Q.** And the normalized growth (locus YNL006W, strain LST8, active compounds read low)?
**A.** 0.856 (active)

**Q.** And the normalized growth (locus YNL020C, strain ARK1, active compounds read low)?
**A.** 0.805

**Q.** And the normalized growth (locus YNL161W, strain CBK1, active compounds read low)?
**A.** 0.86 (active)

**Q.** And the normalized growth (locus YNL183C, strain NPR1, active compounds read low)?
**A.** 0.551 (active)

**Q.** What about the normalized growth (locus YNL207W, strain RIO2, active compounds read low) of the same molecule?
**A.** 0.842 (active)

**Q.** What about the normalized growth (locus YNL222W, strain SSU72, active compounds read low) of the same molecule?
**A.** 0.848 (active)

**Q.** What about the normalized growth (locus YNL307C, strain MCK1 (second series), active compounds read low) of the same molecule?
**A.** 0.641 (active)

**Q.** And the normalized growth (locus YOL078W, strain AVO1, active compounds read low)?
**A.** 0.846 (active)

**Q.** And the normalized growth (locus YOL136C, strain PFK27, active compounds read low)?
**A.** 0.752

**Q.** And the normalized growth (locus YOR061W, strain CKA2, active compounds read low)?
**A.** 0.81

**Q.** And the normalized growth (locus YOR119C, strain RIO1, active compounds read low)?
**A.** 0.667 (active)

**Q.** What about the normalized growth (locus YOR231W, strain MKK1, active compounds read low) of the same molecule?
**A.** 0.576 (active)

**Q.** And the normalized growth (locus YOR329C, strain SCD5, active compounds read low)?
**A.** 0.86 (active)

**Q.** What about the normalized growth (locus YPL031C, strain PHO85, active compounds read low) of the same molecule?
**A.** 0.592 (active)

**Q.** What about the normalized growth (locus YPL153C, strain RAD53, active compounds read low) of the same molecule?
**A.** 0.595 (active)

**Q.** What about the normalized growth (locus YPL204W, strain HRR25, active compounds read low) of the same molecule?
**A.** 0.554 (active)

**Q.** What about the normalized growth (locus YPL209C, strain IPL1, active compounds read low) of the same molecule?
**A.** 0.853 (active)

**Q.** And the normalized growth (locus YPL256C, strain CLN2, active compounds read low)?
**A.** 0.65 (active)

**Q.** And the normalized growth (locus YPR025C, strain CCL1, active compounds read low)?
**A.** 0.856 (active)

**Q.** And the normalized growth (locus YPR106W, strain ISR1, active compounds read low)?
**A.** 0.92

**Q.** And the normalized growth (locus YPR111W, strain DBF20, active compounds read low)?
**A.** 0.876

**Q.** And the normalized growth (strain NNK1, active compounds read low)?
**A.** 0.885

**Q.** And the normalized growth (strain TSCII, active compounds read low)?
**A.** 0.85 (active)
